Measurements reported in article PMC4336329 (PLoS ONE, 2015).
Screen size: about 310,000 compounds; about 14,000 (4.5%) showed an effect of 50% or more. The effect is printed as a negative number. The entries come from a sample that favours strong results as a whole.

target: human ether-à-go-go-related gene (hERG) potassium channel (human, UniProt Q12809); assay: primary screen, population patch clamp on CHO cells stably expressing hERG; higher = less effect of the substance
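Also: peak tail current of the secondary pulse compared with the same well before compound.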

Chain of human ether-à-go-go-related gene (hERG) potassium channel (Q12809 whole entry, looked up): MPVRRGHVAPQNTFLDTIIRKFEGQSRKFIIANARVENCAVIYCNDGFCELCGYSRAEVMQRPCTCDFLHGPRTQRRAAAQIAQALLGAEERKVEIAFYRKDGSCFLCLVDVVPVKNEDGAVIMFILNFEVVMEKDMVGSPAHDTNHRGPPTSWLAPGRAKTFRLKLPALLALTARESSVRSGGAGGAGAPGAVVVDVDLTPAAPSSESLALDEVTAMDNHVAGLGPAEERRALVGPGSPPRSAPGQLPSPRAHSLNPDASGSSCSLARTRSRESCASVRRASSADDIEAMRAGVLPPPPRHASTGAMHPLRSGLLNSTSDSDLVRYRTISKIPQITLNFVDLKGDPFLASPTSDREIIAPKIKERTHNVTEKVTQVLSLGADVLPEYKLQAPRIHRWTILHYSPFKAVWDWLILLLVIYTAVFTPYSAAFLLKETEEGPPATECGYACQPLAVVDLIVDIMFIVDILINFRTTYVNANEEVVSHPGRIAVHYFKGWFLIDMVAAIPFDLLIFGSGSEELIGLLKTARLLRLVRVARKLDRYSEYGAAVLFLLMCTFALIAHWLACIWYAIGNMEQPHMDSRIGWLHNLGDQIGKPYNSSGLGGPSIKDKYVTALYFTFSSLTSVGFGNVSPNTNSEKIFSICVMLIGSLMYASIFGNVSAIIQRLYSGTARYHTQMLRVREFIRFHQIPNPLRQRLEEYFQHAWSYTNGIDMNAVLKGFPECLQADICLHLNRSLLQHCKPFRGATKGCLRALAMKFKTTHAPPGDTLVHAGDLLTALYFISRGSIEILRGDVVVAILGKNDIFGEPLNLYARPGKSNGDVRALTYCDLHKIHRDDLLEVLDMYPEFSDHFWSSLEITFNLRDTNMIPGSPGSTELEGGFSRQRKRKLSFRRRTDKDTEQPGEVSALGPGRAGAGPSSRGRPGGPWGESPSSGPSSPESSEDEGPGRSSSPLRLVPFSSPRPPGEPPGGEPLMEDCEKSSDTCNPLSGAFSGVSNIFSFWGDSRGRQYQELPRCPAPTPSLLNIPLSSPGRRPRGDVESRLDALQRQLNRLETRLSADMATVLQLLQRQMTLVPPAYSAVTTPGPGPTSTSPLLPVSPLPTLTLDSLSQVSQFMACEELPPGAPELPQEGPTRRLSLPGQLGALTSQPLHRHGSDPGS

Row | SMILES | hERG current change (%, negative = inhibition) at 10uM [%]
1 | CCc1ccc(NC(=O)c2cnn(-c3ccccc3)c2C)cc1 | 2.7
2 | COCCn1c(SCC(=O)N2CC(=O)Nc3ccccc32)nc2ccccc21 | -2.29
3 | COc1ccc(NC(=O)CN(C)C(=O)Cc2ccc(S(=O)(=O)N3CCOCC3)s2)cc1 | 8.92
4 | COc1ccc(CNC(=O)COc2ccc(S(=O)(=O)N3CCCCC3)cc2)cc1 | 6.5
5 | CCn1c(CCNC(=O)c2ccc(C)cc2)nnc1SCc1ccc(Cl)c(Cl)c1 | -45.7
6 | COC(=O)c1ccc(N2CCN(C)CC2)c(NC(=O)COc2ccc(OC)cc2)c1 | -53.5
7 | CN1CCN(C(=S)C(=O)NCc2ccccc2)CC1 | -2.07
8 | COc1ccccc1C(CC(N)=O)c1ccco1 (stereo not shown) | 10.1
9 | CCOc1ccc(C(=O)NCC(=O)NCC(c2cccs2)N2CCOCC2)cc1 (stereo not shown) | 4.69
10 | Cc1ccc(NC(=O)c2ccc(C)c(S(=O)(=O)N3CCOCC3)c2)nc1 | -6.9
11 | COc1ccc2nc(SCC(=O)NCCc3ccccc3)[nH]c2c1 | -21.6
12 | O=C(OCc1nc2ccsc2c(=O)[nH]1)c1ccccc1 | 0.869
13 | Cc1cc(C(=O)N/N=C/c2ccco2)n[nH]1 | 31.6
14 | O=C(CCCC1=NS(=O)(=O)c2ccccc2N1)N1CCN(c2ccccc2)CC1 | -1.79
15 | CCCCn1nc(C(=O)Nc2cccc(C(=O)NC3CC3)c2)c2ccccc2c1=O | -82.6
16 | O=C(CN1CCN(S(=O)(=O)c2ccc(Br)cc2)CC1)Nc1ccc(F)cc1F | -73.5
17 | N#CCc1ccc(NC(=O)c2ccc(S(=O)(=O)N3CCCC3)cc2)cc1 | 16.9
18 | OC1(c2ccccc2F)CCN(Cc2nnnn2CCc2ccccc2)CC1 | 30.9
19 | Cc1cc([N+](=O)[O-])ccc1NC(=O)CSc1nncn1-c1ccccn1 | -28.1
20 | Cn1c(=O)n(Cc2ccc(Cl)cc2)c(=O)c2c1nc1n2CCN1Cc1ccco1 | -21.5
21 | O=C(CCc1nnc2ccc(N3CCCC3)nn12)Nc1cc(F)ccc1F | -50.4
22 | CCOc1ccc(CN(C)C(=O)Cc2c[nH]c3ccccc23)cc1 | 12

Row | SMILES | hERG current change (%, negative = inhibition) at 10uM [%]
23 | Cc1ccccc1NC(=O)Cn1c(CCC(=O)O)ccc1-c1cccs1 | 15.4
24 | COc1ccccc1N1CCN(C(=O)Nc2ccc([N+](=O)[O-])cc2)CC1 | -52.4
25 | Fc1ccccc1N1CCN(Cc2nc(-c3ccccc3)no2)CC1 | -6.65
26 | COc1ccc(-n2nc(C(=O)NCC(=O)NCCCN3CC(C)CC(C)C3)c3ccccc3c2=O)cc1 (stereo not shown) | -37.2
27 | COC(=O)c1ccc(/C=N/N2CCN(Cc3ccccc3Cl)CC2)cc1 | 5.88
28 | O=C(CSc1nc(-c2ccc(F)cc2)cs1)N1CCN(C(=O)c2ccco2)CC1 | -57
29 | Cl.OCCNc1nc(N2CCCCC2)nc2ccccc12 | -58.2
30 | CN(C)S(=O)(=O)c1cccc(NC(=S)N/N=C/C(c2ccccc2)c2ccccc2)c1 | 1.1
31 | Cc1cccc(OCCCOc2cccc3cccnc23)c1C | 10.4
32 | O=C(N/C(=C\c1ccc([N+](=O)[O-])cc1)C(=O)N1CCOCC1)c1cccc(Br)c1 | -74.2
33 | O=C(COc1ccc(Cl)cc1)NCCS(=O)(=O)N1CCN(c2ccccc2F)CC1 | 5.38
34 | C=CCn1cccc(C(=O)Nc2ccc(F)cc2)c1=O | -24.8
35 | CCCC1(c2ccccc2)NC(=O)N(CC(=O)c2[nH]c(C)c(C(=O)OCC)c2C)C1=O (stereo not shown) | 12.5
36 | Clc1nc(NCc2ccco2)nc(N2CCCCC2)n1 | 33.5
37 | CCOC(=O)CN1CCC(c2cc(-c3ccc(Cl)cc3)n[nH]2)CC1 | -12.5
38 | CCN(CC(=O)Nc1ccc(OC)cc1)C(=O)c1cc(-c2cccs2)nn1-c1ccccc1 | -15.4
39 | O=C(N/C(=C/c1cccs1)C(=O)N1CCCC1)c1ccccc1 | 6.44
40 | CCCCOC(=O)c1ccc(NC(=O)C(=O)NCc2ccncc2)cc1 | -8.29
41 | Cc1cc(C)cc(OCC(O)CN2CCC(CN3C(=O)c4cccc5cccc(c45)C3=O)CC2)c1.Cl (stereo not shown) | -70
42 | COC(=O)c1ccc(NC(=O)CN2CCN(S(=O)(=O)c3ccc(Br)cc3)CC2)cc1 | -31.4
43 | CC(C)C[C@@H](CO)N1CCN(CC(C)C)CCC1=O | 4.64
